# Laboratory results: PubChem BioAssay (Tox21)
# Results filed as inconclusive are left out. Where a call stands in place of a potency, no number is given. Unmarked numbers belong to inactive results. The source made the active and inactive calls. The call rests on the fitted dose curve.
# Test: qHTS assay to identify small molecule agonists of the NFkB signaling pathway - cell viability counter screen (AID 1159515); further: nearly all actives have a fitted effect of over 55% in size
# Conditions: NFkB-bla ME-180 viability, CellTiter-Glo luminescence, 5 h; series mostly up to 61 µM
# Procedure, shortened: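 Parallel cytotoxicity counter screen in ME-180 cells carrying an NFkB-response-element beta-lactamase reporter, 2,000 cells/well. Compound exposure lasted 5 hr at 37 C, 5% CO2. Cell viability was quantified by CellTiter-Glo luminescence.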
# Potency means the concentration at half of the fitted maximal effect.
Structure (SMILES),Potency,"activity, negative = cytotoxic"
COC(=O)C1=C(C)NC(C)=C(C(=O)OCCN2CCN(C(c3ccccc3)c3ccccc3)CC2)C1c1cccc([N+](=O)[O-])c1 (centres undefined),inactive,–
CCCC[P+](C)(CCCC)CCCC,inactive,–
CC[N+](CC)(CC)CCOC(=O)C(C1CCCC1)C1CCCC1,inactive,–
O=C1C(c2[nH]c3ccc(S(=O)(=O)O)cc3c2O)=Nc2ccc(S(=O)(=O)O)cc21,inactive,–
CC(CCc1ccccc1)NCC(O)c1ccc(O)c(C(N)=O)c1 (centres undefined),inactive,–
CCO[C@@H]1O[C@H](C(COCc2ccccc2)OCc2ccccc2)[C@H](OCc2ccccc2)[C@H]1O (some centres undefined),21.3 µM (active),–
O=C(O)c1cc(O)c2ccccc2c1O,21.9 µM (active),–
O=C(O)c1cccc(C(F)(F)F)c1,inactive,–
COc1ccc(-c2coc3cc(O)ccc3c2=O)cc1,inactive,–
NC(=S)NC(N)=S,inactive,–
CC(C)(C)CC(C)(C)c1ccc(Nc2ccc(C(C)(C)CC(C)(C)C)cc2)cc1,–,-7.48% [at 6.95 µM]
CC(C)=CCC1=C(O)c2ccccc2C(=O)C1=O,inactive,–
O=C(Oc1ccccc1)Oc1ccccc1,inactive,–
Cc1ccc(-c2ccccc2)cc1,inactive,–
CCCCNS(=O)(=O)c1ccc(C)cc1,inactive,–
Clc1sc(Cl)c(Cl)c1Cl,inactive,–
Cc1ccc(O)c(O)c1,inactive,–
CCCc1ccc(OCC(=O)N2CCN(C(=O)COc3ccc(CCC)cc3OC)CC2)c(OC)c1,inactive,–
COc1cc(S(=O)(=O)O)c(C)cc1N=Nc1c(O)ccc2cc(S(=O)(=O)O)ccc12,inactive,–
O=C(O)CCN(C1(C(=O)NO)CCCC1)S(=O)(=O)c1ccc(Oc2ccc(F)cc2)cc1,inactive,–

Structure (SMILES),Potency,"activity, negative = cytotoxic"
O=[N+]([O-])c1cccc(C(F)(F)F)c1,inactive,–
CC1=Nc2ccccc2C1(C)C,inactive,–
OCCN1CCN(CCCN2c3ccccc3Sc3ccc(C(F)(F)F)cc32)CC1,inactive,–
COc1cc(/C=C/c2ccccc2)oc(=O)c1,inactive,–
CN(C)Cc1cc(C(C)(C)C)c(O)c(C(C)(C)C)c1,inactive,–
O=c1[nH]c(=O)n([C@H]2C[C@H](O)[C@@H](CO)O2)cc1F,inactive,–
C=C(CC)C(=O)c1ccc(OCC(=O)O)c(Cl)c1Cl,inactive,–
CCCCCCCCCCCCOC(=O)c1ccc(O)cc1,inactive,–
Nc1ccc(Oc2ccc(Cl)cc2)cc1,inactive,–
CCCCCCCC/C=C\CCCCCCCCN,inactive,–
CN(C)CCN1CCN(c2cccc(Cl)c2)C1=O,inactive,–
COC(=O)c1ccccc1OC,inactive,–
O=C(O)O,–,-3.19% [at 6.95 µM]
CNC(=O)c1ccccc1Sc1ccc2c(/C=C/c3ccccn3)n[nH]c2c1,inactive,–
O=C1CCc2cc(OCCCCc3nnnn3C3CCCCC3)ccc2N1,inactive,–
COC1=C(OC)C(=O)C(CCCCCCCCCCO)=C(C)C1=O,inactive,–
CCC(C)[O-].CCC(C)[O-].CCOC(=O)/C=C(/C)[O-].[Al+3],inactive,–
CN(C)[C@@H](CCOc1cccc2ccccc12)c1ccccc1,inactive,–
CCc1oc2ccccc2c1C(=O)c1cc(I)c(O)c(I)c1,inactive,–
